# Assay results as given in the supplement of paper PMC4466140.
# B1: unnamed (peptide)
# chain: IAPIPMPKPNPTHIS
# B2: unnamed (peptide)
# chain: WTQRRGPLVVYAEDN
# B3: unnamed (peptide)
# chain: VFQFQMPTTPISTKM
# B4: unnamed (peptide)
# chain: STPQTMRQAPKRPDA
# Target: AgAbp1
# Experiment: SPOT peptide array binding signal intensity (averaged, normalized) (arbitrary units (background-subtracted, floor 0; scale differs between SH3 domains)); higher = stronger binding of the SH3 domain to the peptide
# How it was run: (§1)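 Spot intensities were captured after detection with anti-GST antibody, an HRP-linked anti-mouse secondary and luminol, and quantified with Genespotter. The probes were GST-fused SH3 domains from four yeast species, produced in E. coli BL21(DE3), purified on glutathione Sepharose and incubated at 10 μg/ml overnight at 4°C on cellulose-bound synthetic 15-mer peptides with cysteines replaced by serines. Binding signal is the normalized, background-subtracted spot intensity averaged over replicates, and its arbitrary units differ between domains.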
row,Binder,SPOT peptide array binding signal intensity
1,B1,≤ 0
2,B2,≤ 0
3,B3,≤ 0

# Target: AgBbc1
# Experiment: as above
# How it was run: as §1
row,Binder,SPOT peptide array binding signal intensity
1,B1,≤ 0
2,B2,7
3,B3,10

# Target: AgBem1-D1
# Experiment: as above
# How it was run: as §1
row,Binder,SPOT peptide array binding signal intensity
1,B1,7
2,B2,102
3,B3,132

# Target: AgBzz1-D1
# Experiment: as above
# How it was run: as §1
row,Binder,SPOT peptide array binding signal intensity
1,B1,≤ 0
2,B2,11
3,B3,22.5

# Target: AgBzz1-D2
# Experiment: as above
# How it was run: as §1
row,Binder,SPOT peptide array binding signal intensity
1,B1,4
2,B2,22.5
3,B3,9

# Target: AgCyk3
# Experiment: as above
# How it was run: as §1
row,Binder,SPOT peptide array binding signal intensity
1,B1,≤ 0
2,B2,0.5
3,B3,1

# Target: AgFus1
# Experiment: as above
# How it was run: as §1
row,Binder,SPOT peptide array binding signal intensity
1,B1,44.5
2,B2,35.5
3,B3,346

# Target: AgHof1
# Experiment: as above
# How it was run: as §1
row,Binder,SPOT peptide array binding signal intensity
1,B1,≤ 0
2,B2,15.5
3,B3,5

# Target: AgHse1
# Experiment: as above
# How it was run: as §1
row,Binder,SPOT peptide array binding signal intensity
1,B1,12
2,B2,20.5
3,B3,428

# Target: AgLsb1
# Experiment: as above
# How it was run: as §1
row,Binder,SPOT peptide array binding signal intensity
1,B1,≤ 0
2,B2,4
3,B3,2

# Target: AgLsb4
# Experiment: as above
# How it was run: as §1
row,Binder,SPOT peptide array binding signal intensity
1,B1,≤ 0
2,B2,17.5
3,B3,≤ 0

# Target: AgMyo5
# Experiment: as above
# How it was run: as §1
row,Binder,SPOT peptide array binding signal intensity
1,B1,≤ 0
2,B2,3
3,B3,14.8

# Target: AgNbp2
# Experiment: as above
# How it was run: as §1
row,Binder,SPOT peptide array binding signal intensity
1,B1,61.5
2,B2,≤ 0
3,B3,344

# Target: AgRvs167
# Experiment: as above
# How it was run: as §1
row,Binder,SPOT peptide array binding signal intensity
1,B1,0.333
2,B2,1.17
3,B3,1.33

# Target: AgSho1
# Experiment: as above
# How it was run: as §1
row,Binder,SPOT peptide array binding signal intensity
1,B1,32
2,B2,4
3,B3,251

# Target: AgSla1-D1-D2
# Experiment: as above
# How it was run: as §1
row,Binder,SPOT peptide array binding signal intensity
1,B1,≤ 0
2,B2,20
3,B3,1.5

# Target: AgSla1-D3
# Experiment: as above
# How it was run: as §1
row,Binder,SPOT peptide array binding signal intensity
1,B1,4.5
2,B2,2
3,B3,3

# Target: CaAbp1-D1
# Experiment: as above
# How it was run: as §1
row,Binder,SPOT peptide array binding signal intensity
1,B1,≤ 0
2,B2,≤ 0
3,B3,59

# Target: CaAbp1-D2
# Experiment: as above
# How it was run: as §1
row,Binder,SPOT peptide array binding signal intensity
1,B1,28.5
2,B2,≤ 0
3,B3,116

# Target: CaBbc1
# Experiment: as above
# How it was run: as §1
row,Binder,SPOT peptide array binding signal intensity
1,B1,≤ 0
2,B2,27.2
3,B3,34

# Target: CaBem1-D1
# Experiment: as above
# How it was run: as §1
row,Binder,SPOT peptide array binding signal intensity
1,B1,48.5
2,B2,3
3,B3,111

# Target: CaBzz1-D1
# Experiment: as above
# How it was run: as §1
row,Binder,SPOT peptide array binding signal intensity
1,B1,≤ 0
2,B2,286
3,B3,152

# Target: CaBzz1-D2
# Experiment: as above
# How it was run: as §1
row,Binder,SPOT peptide array binding signal intensity
1,B1,9.75
2,B2,142
3,B3,101

# Target: CaCyk3
# Experiment: as above
# How it was run: as §1
row,Binder,SPOT peptide array binding signal intensity
1,B1,≤ 0
2,B2,18
3,B3,13

# Target: CaFus1
# Experiment: as above
# How it was run: as §1
row,Binder,SPOT peptide array binding signal intensity
1,B1,170
2,B2,190
3,B3,820

# Target: CaHof1
# Experiment: as above
# How it was run: as §1
row,Binder,SPOT peptide array binding signal intensity
1,B1,0.5
2,B2,1.5
3,B3,0.5

# Target: CaHse1
# Experiment: as above
# How it was run: as §1
row,Binder,SPOT peptide array binding signal intensity
1,B1,33.8
2,B2,6.25
3,B3,303

# Target: CaLsb1
# Experiment: as above
# How it was run: as §1
row,Binder,SPOT peptide array binding signal intensity
1,B1,≤ 0
2,B2,6.5
3,B3,2.5

# Target: CaLsb4
# Experiment: as above
# How it was run: as §1
row,Binder,SPOT peptide array binding signal intensity
1,B1,51
2,B2,29.5
3,B3,407

# Target: CaMyo5
# Experiment: as above
# How it was run: as §1
row,Binder,SPOT peptide array binding signal intensity
1,B1,3
2,B2,26
3,B3,92.8

# Target: CaNbp2
# Experiment: as above
# How it was run: as §1
row,Binder,SPOT peptide array binding signal intensity
1,B1,430
2,B3,985

# Target: CaRvs167
# Experiment: as above
# How it was run: as §1
row,Binder,SPOT peptide array binding signal intensity
1,B1,≤ 0
2,B3,32.7

# Target: CaRvs167-3
# Experiment: as above
# How it was run: as §1
row,Binder,SPOT peptide array binding signal intensity
1,B1,≤ 0
2,B3,4.5

# Target: CaSho1
# Experiment: as above
# How it was run: as §1
row,Binder,SPOT peptide array binding signal intensity
1,B1,305
2,B3,922

# Target: CaSla1-D1-D2
# Experiment: as above
# How it was run: as §1
row,Binder,SPOT peptide array binding signal intensity
1,B1,58.5
2,B3,404

# Target: CaSla1-D3
# Experiment: as above
# How it was run: as §1
row,Binder,SPOT peptide array binding signal intensity
1,B1,52.5
2,B3,454

# Target: ScAbp1
# Experiment: as above
# How it was run: as §1
row,Binder,SPOT peptide array binding signal intensity
1,B1,≤ 0
2,B3,4

# Target: ScBbc1
# Experiment: as above
# How it was run: as §1
row,Binder,SPOT peptide array binding signal intensity
1,B1,≤ 0
2,B3,≤ 0

# Target: ScBem1-D1
# Experiment: as above
# How it was run: as §1
row,Binder,SPOT peptide array binding signal intensity
1,B1,≤ 0
2,B3,1

# Target: ScBzz1-D1
# Experiment: as above
# How it was run: as §1
row,Binder,SPOT peptide array binding signal intensity
1,B1,≤ 0
2,B3,10

# Target: ScBzz1-D2
# Experiment: as above
# How it was run: as §1
row,Binder,SPOT peptide array binding signal intensity
1,B1,≤ 0
2,B3,25

# Target: ScCyk3
# Experiment: as above
# How it was run: as §1
row,Binder,SPOT peptide array binding signal intensity
1,B1,≤ 0
2,B3,13

# Target: ScFus1
# Experiment: as above
# How it was run: as §1
row,Binder,SPOT peptide array binding signal intensity
1,B1,56
2,B3,327

# Target: ScHof1
# Experiment: as above
# How it was run: as §1
row,Binder,SPOT peptide array binding signal intensity
1,B1,≤ 0
2,B3,≤ 0

# Target: ScHse1
# Experiment: as above
# How it was run: as §1
row,Binder,SPOT peptide array binding signal intensity
1,B1,≤ 0
2,B3,254

# Target: ScLsb1
# Experiment: as above
# How it was run: as §1
row,Binder,SPOT peptide array binding signal intensity
1,B1,≤ 0
2,B3,46.5

# Target: ScLsb2
# Experiment: as above
# How it was run: as §1
row,Binder,SPOT peptide array binding signal intensity
1,B1,≤ 0
2,B3,≤ 0

# Target: ScLsb3
# Experiment: as above
# How it was run: as §1
row,Binder,SPOT peptide array binding signal intensity
1,B1,≤ 0
2,B3,282

# Target: ScLsb4
# Experiment: as above
# How it was run: as §1
row,Binder,SPOT peptide array binding signal intensity
1,B1,≤ 0
2,B3,124

# Target: ScMyo3
# Experiment: as above
# How it was run: as §1
row,Binder,SPOT peptide array binding signal intensity
1,B1,≤ 0
2,B3,20.8

# Target: ScMyo5
# Experiment: as above
# How it was run: as §1
row,Binder,SPOT peptide array binding signal intensity
1,B1,≤ 0
2,B3,8

# Target: ScNbp2
# Experiment: as above
# How it was run: as §1
row,Binder,SPOT peptide array binding signal intensity
1,B1,158
2,B3,636

# Target: ScPex13
# Experiment: as above
# How it was run: as §1
row,Binder,SPOT peptide array binding signal intensity
1,B1,22.2
2,B3,186

# Target: ScRvs167
# Experiment: as above
# How it was run: as §1
row,Binder,SPOT peptide array binding signal intensity
1,B1,0.333
2,B3,11.8

# Target: ScSho1
# Experiment: as above
# How it was run: as §1
row,Binder,SPOT peptide array binding signal intensity
1,B1,158
2,B3,530

# Target: ScSla1-D1-D2
# Experiment: as above
# How it was run: as §1
row,Binder,SPOT peptide array binding signal intensity
1,B1,0.5
2,B3,245

# Target: ScSla1-D3
# Experiment: as above
# How it was run: as §1
row,Binder,SPOT peptide array binding signal intensity
1,B1,81.5
2,B3,228

# Target: SpAbp1-D1
# Experiment: as above
# How it was run: as §1
row,Binder,SPOT peptide array binding signal intensity
1,B1,8.5
2,B3,21

# Target: SpBbc1
# Experiment: as above
# How it was run: as §1
row,Binder,SPOT peptide array binding signal intensity
1,B1,≤ 0
2,B3,2.5

# Target: SpBzz1-D1
# Experiment: as above
# How it was run: as §1
row,Binder,SPOT peptide array binding signal intensity
1,B1,37.5
2,B3,324

# Target: SpBzz1-D2
# Experiment: as above
# How it was run: as §1
row,Binder,SPOT peptide array binding signal intensity
1,B1,0.5
2,B3,4.25
3,B4,11

# Target: SpCyk3
# Experiment: as above
# How it was run: as §1
row,Binder,SPOT peptide array binding signal intensity
1,B1,≤ 0
2,B3,4
3,B4,6

# Target: SpHof1
# Experiment: as above
# How it was run: as §1
row,Binder,SPOT peptide array binding signal intensity
1,B1,≤ 0
2,B3,52.5
3,B4,25

# Target: SpHof1-2
# Experiment: as above
# How it was run: as §1
row,Binder,SPOT peptide array binding signal intensity
1,B1,7
2,B3,36.5
3,B4,38.8

# Target: SpHof1-3
# Experiment: as above
# How it was run: as §1
row,Binder,SPOT peptide array binding signal intensity
1,B1,≤ 0
2,B3,18.5
3,B4,≤ 0

# Target: SpHse1
# Experiment: as above
# How it was run: as §1
row,Binder,SPOT peptide array binding signal intensity
1,B1,217
2,B3,456
3,B4,190

# Target: SpLsb1
# Experiment: as above
# How it was run: as §1
row,Binder,SPOT peptide array binding signal intensity
1,B1,≤ 0
2,B3,4.5
3,B4,≤ 0

# Target: SpLsb4
# Experiment: as above
# How it was run: as §1
row,Binder,SPOT peptide array binding signal intensity
1,B1,92.5
2,B3,349
3,B4,384

# Target: SpMyo1
# Experiment: as above
# How it was run: as §1
row,Binder,SPOT peptide array binding signal intensity
1,B1,0.5
2,B3,85.5
3,B4,325

# Target: SpNbp2
# Experiment: as above
# How it was run: as §1
row,Binder,SPOT peptide array binding signal intensity
1,B1,29
2,B3,272
3,B4,266

# Target: SpPex13
# Experiment: as above
# How it was run: as §1
row,Binder,SPOT peptide array binding signal intensity
1,B1,2
2,B3,124
3,B4,51

# Target: SpRvs167
# Experiment: as above
# How it was run: as §1
row,Binder,SPOT peptide array binding signal intensity
1,B1,≤ 0
2,B3,27
3,B4,25.8

# Target: SpSla1-D1-D2
# Experiment: as above
# How it was run: as §1
row,Binder,SPOT peptide array binding signal intensity
1,B1,≤ 0
2,B3,3
3,B4,1.5

# Target: SpSla1-D3
# Experiment: as above
# How it was run: as §1
row,Binder,SPOT peptide array binding signal intensity
1,B1,32
2,B3,297
3,B4,182
